# Results taken from PubChem BioAssay (NCI).
# The panel holds about 83,000 compounds, 20% with a hit somewhere; the sample as a whole holds those more often.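 Cells were grown in 96-well plates and exposed to the test compound at a single concentration for 48 hours; results are reported as percent growth, with values below 10 considered active.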 The source made the active and inactive calls.
# Test system: HL-60(TB) leukemia
# Assay: NCI-60 one-dose screen, 48 h (100 = growth as untreated, 0 = no growth, -100 = all killed)
# Details: 10 µM unless noted
row,Structure (SMILES),growth
1,COc1cccc(/C(C#N)=C/c2nc3c(N4CCOCC4)nc(Cl)nc3n2C)c1,-32% (active)
2,COc1cc2c(=O)n(CCCn3ccnc3)c3c4cc5c(cc4ccc3c2cc1OC)OCO5,-15.2% (active)
3,Nc1ncnc2c1CN(Cc1ccccc1)CC2,105% (inactive)
4,COc1ccc(-c2csc(-c3cc(Cl)cc(Cl)c3Cl)n2)cc1,93.6% (inactive)
5,CSc1nc(N)n2nccc2n1,106% (inactive)
6,CCC(=O)Nc1nnc(Cc2ccc(OC)c(OC)c2)s1,53.2% (inactive)
7,COC(=O)c1ccc2c(c1)n(Cc1ccc3ccccc3c1)c[n+]2Cc1ccc2ccccc2c1,-18.8% (active)
8,Fc1ccc2c(CN3CCO[C@H](COc4cccc(Cl)c4)C3)c[nH]c2c1,27.1% (inactive)
9,Cc1ccc(-n2nnc(C3=NCCc4c3[nH]c3ccc(Cl)cc43)c2C)cc1,39.4% (inactive)
10,Cc1ccc(-c2nc(N3CCN(C(=O)Nc4ccc(Cl)c(C(F)(F)F)c4)CC3)c3ccccc3n2)cc1,98.9% (inactive)
11,CC1C(C)N(C(=O)CCl)c2ccccc2N1C(=O)CCl (stereo not given),-56.9% (active)
12,CC(C)C1=C[C@@]23CC[C@@H]4[C@](C)(CCC[C@@]4(C)C(=O)N4CCCNCC4)[C@H]2C[C@@H]1[C@H]1C(=O)CCC(=O)[C@H]13,100% (inactive)
13,C#CCNC(=O)CC[C@@H](C)[C@H]1CC[C@H]2[C@@H]3CC[C@@H]4CC(=O)CC[C@]4(C)[C@H]3CC[C@]12C,-30% [100 µM] (active)
14,Cc1cc(NCc2cc(Nc3ccnc4cc(Cl)ccc34)ccc2F)nc(N2CCOCC2)n1,-52.7% (active)
15,O=C(C(=O)c1cccnc1)c1cccnc1,104% (inactive)
16,O=C(Nc1ccccc1)c1cc(Cl)ccc1O,29.6% (inactive)
17,Fc1cc(-c2cnc3nonc3n2)c(Cl)cc1Cl,-20.2% (active)
18,CCN(CC)CCOc1ccc2c(-c3ccccc3)c(-c3ccc(OC)cc3)c(=O)oc2c1,48.8% (inactive)
19,COc1cc2nc(Cl)nc(Nc3cccc(C(=O)/C=C/c4ccc(F)cc4)c3)c2cc1OC,62.1% (inactive)
20,CC(=O)C[n+]1ccccc1Sc1ccc(Cl)cc1,28.4% (inactive)

row,Structure (SMILES),growth
1,CCCCCCCCCCCC[n+]1ccccc1 (tested in a mixture with another compound),-77.6% (active)
2,C=CC(=O)N1CCN(c2ccc3cccc(NC(=O)c4cnc(C)cn4)c3n2)CC1,26.6% (inactive)
3,CCOC(=O)c1cc(N)nc2ccccc12,104% (inactive)
4,COc1ccccc1[C@H]1c2[nH]c3ccccc3c2C[C@H]2C(=O)N(CCCCCCC(=O)NO)CC(=O)N12,1.91% (active)
5,COc1ccc(C(O)c2cc3c(N)c(C(=O)Nc4cccc(Br)c4)sc3nc2C)cc1 (stereo not given),-5.69% (active)
6,OC(c1ccccc1)C(NCc1ccccc1)c1ccccc1 (stereo not given),98.4% (inactive)
7,N=C(N)c1ccc(-c2ccc(-c3ccc(Cl)cc3Cl)s2)cc1F,-49.7% (active)
8,CCOC(=O)C(Cc1ccccc1)n1c(O)c(C=Nc2ccc(C(=O)OCCN(CC)CC)cc2)sc1=O (stereo not given),97.8% (inactive)
9,NS(=O)(=O)c1ccc(NCC(=O)Nc2ccc(-c3nc4ccccc4s3)cc2)cc1,33.4% (inactive)
10,CC(C)(C)c1ccc(S(=O)(=O)O)s1,82.5% (inactive)
11,COc1ccc(S(=O)(=O)NCCNc2nccc(-c3c(-c4cccc(N)c4)nc4sccn34)n2)cc1,116% (inactive)
12,CCN(CC)CCCC(C)N/C(=C1\C(=O)NC(=O)\C1=C(/NC(C)CCCN(CC)CC)c1cccc(OC)c1)c1cccc(OC)c1 (stereo not given),-35.6% (active)
13,O=C(Nc1ccc(OCc2nnc(-c3ccc(Cl)cc3)o2)c(F)c1)Nc1ccc(Cl)c(Cl)c1,95.5% (inactive)
14,O=C(/C=C/c1ccc(F)cc1)Nc1ncc(Cc2ccc(F)cc2)s1,-26.6% (active)
15,C#CCOc1ccc2ncnc(Nc3ccc(NC(=O)C=C)cc3)c2c1,-52.5% (active)
16,CCCCn1sc(=O)n(Cc2ccc(CNC(=O)OCc3ccc4c(Br)cc(Br)c(O)c4n3)cc2)c1=O,-60.6% (active)
17,c1ccc(CCNc2c3ccccc3nc3ccccc23)cc1,41.3% (inactive)
18,CC/C(=C(/c1ccc(OCCN(C)C)cc1)c1ccc(OC(=O)CCCCC(=O)c2c(C)[nH]c(/C=C3\N=C(c4ccc[nH]4)C=C3OC)c2C)cc1)c1ccccc1,82.2% (inactive)
19,CC(C)N(CCOc1ccc(-c2nc3sccn3c2-c2ccnc(S(C)(=O)=O)n2)cc1)C(C)C,85.8% (inactive)
20,Cc1ccc([N+](=O)[O-])cc1Br,80.6% (inactive)
